# This is a sample that favours compounds with a hit; in the whole collection about 17% have one here.
# TDP1 block: TDP1 (human) enzyme inhibition; Potency, µM (doses to about 130 µM), actives largely listed as inhibitors; recombinant TDP1, AlphaScreen DNA substrate cleavage; 0.28% of 350,000 active; also: nearly all actives have a fitted effect of over 40% in size
#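 Signal: AlphaScreen proximity between streptavidin donor and anti-FITC acceptor beads on intact substrate. Reaction: Tdp1 1 nM, substrate 15 nM final, 5 min RT after 15 min compound preincubation.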
# TDP1 cell noCPT: qHTS for Inhibitors of human tyrosyl-DNA phosphodiesterase 1 (TDP1): qHTS in cells in absence of CPT | DT40 Tdp1-/- hTDP1 cells, no CPT, ATP luminescence, 48 h | Potency, µM (doses to about 46.2 µM), actives largely listed as inhibitors | 15% of 420,000 active; also: nearly all actives have a fitted effect of over 55% in size
#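 Stably hTDP1-transfected Tdp1-null chicken DT40 cells were treated with library compounds minus camptothecin and grown for at least 48 hr at 37 °C, after which cellular ATP was quantified by luminescence.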
# DT40 TDP1 CPT: DT40-hTDP1 cell growth loss with CPT; chicken DT40 Tdp1-/-;hTDP1 cells + 20 nM CPT, ATP luminescence, 48 h; Potency, µM (series often up to 46.2 µM), actives largely listed as inhibitors; 12% of 420,000 active; AID 686979; also: nearly all actives have a fitted effect of over 55% in size
#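 Cell growth measured by CellTiter-Glo luminescence after a minimum 48 h, 37 C compound exposure with 20 nM CPT in Tdp1-knockout DT40 cells stably expressing hTDP1, seeded 400/well; qHTS titration format.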
# ClpP mod: qHTS Assay for Activators of ClpP; ATP-dependent Clp protease proteolytic subunit (Bacillus subtilis (strain 168)), P80244; purified B. subtilis ClpP, FRET peptide cleavage, 20 min; Potency, µM (top dose mostly 57.5 µM); 1.9% of 340,000 active; AID 651965, 2013; active = well fitted falling curve with a large enough effect; inconclusive = small, poorly fitted or top-dose-only effect; inactive = no such curve, though single readings can be large or run the other way; also: the source files actives as falling curves though it sought activators and does not explain the sign; nearly all actives have a fitted effect of over 65% in size
# Target sequence (P80244 whole entry, looked up): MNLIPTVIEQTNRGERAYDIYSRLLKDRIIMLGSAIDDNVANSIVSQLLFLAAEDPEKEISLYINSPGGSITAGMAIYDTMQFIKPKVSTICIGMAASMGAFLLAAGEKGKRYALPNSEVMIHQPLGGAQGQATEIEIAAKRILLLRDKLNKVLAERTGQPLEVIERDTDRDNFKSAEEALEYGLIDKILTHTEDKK
#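 ClpP 10 microg/mL final, pH 8 Tris/KCl buffer with BSA, glycerol, Tween-20; compound pinned in; FRET-FV substrate; RT 20 min; Ex320/Em430; ΔFRET vs ADEP 5.8 microM, DMSO, no enzyme.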
# Hits are given with their value; . = inactive; ? = inconclusive; / = no result given; ! = a repeat was not active; [ ] = dose if it differs, or a comment. Unless noted, calls follow the shape of the dose curve; as a rule, active = well fitted curve in the direction sought with a large enough effect; inconclusive = small, poorly fitted or top-dose-only effect, or another doubt; inactive = no such curve, though single readings can be large; an effect the other way counts as inactive or inconclusive.
SMILES,TDP1 block,TDP1 cell noCPT,DT40 TDP1 CPT,ClpP mod
CC(=O)CC(C)(C)n1c[n+](C)nn1,.,.,.,.
O=C(O)/C=C/C(=O)O,.,.,.,.
COc1ccc(C)cc1NC(=O)N(Cc1ccc2c(c1)OCO2)C1CCN(Cc2ccccc2)CC1,.,5.17µM,?,.
Cc1ccc(S(=O)(=O)N(C)C[C@@H]2Oc3ncc(Br)cc3C(=O)N([C@H](C)CO)C[C@@H]2C)cc1,/,?,?,.
CCOc1cc2c(cc1OCC)-n1cccc1C(c1ccc(OC(F)F)cc1)NC2 (configuration not stated),/,18.4µM,?,.
CCCCCCn1c(O)c(C=NC2CCCCC2N)c(=O)[nH]c1=O (configuration not stated),.,16.4µM,16.4µM,.
Cc1cccc(OCC(O)CN2CC2)c1 (configuration not stated),/,6.51µM,3.66µM,.
COc1cc2c(cc1OC)C13CCN4CC5=CCOC6CC(=O)N2C1C6C5C3C4 (configuration not stated) (tested in a mixture with another compound),/,?,13µM,/
Cc1cccc(C2CC(=O)Oc3c2c(=O)oc2ccccc32)c1 (configuration not stated),.,.,.,.
C[C@H]1CCC[C@H](O)CCCCCc2cc(O)cc(O)c2C(=O)O1,.,18.4µM,14.6µM,.
CC(C)(O)[C@@H]1C2OC(=O)[C@@H]1[C@]1(O)C[C@H]3O[C@]34C(=O)O[C@H]2[C@]14C,.,.,?,/
Nc1ccc(C2(c3ccc(N)cc3)CN3CCC2CC3)cc1,.,13µM,18µM,.
O=C1NC(=O)C(=Cc2cn(CCOc3ccc4c(c3)OCO4)c3ccccc23)C(=O)N1,.,21µM,?,.
COc1ccc(NC(=O)CCOc2cc(C)ccc2C)cc1S(=O)(=O)N1CCCCC1,.,20.6µM,?,.
CN1[C@@H]2CC[C@H]1CC(O)C2 (some centres not stated),.,/,/,/
NC(=O)c1ccc(OCC(O)CN2CC=C(c3ccc(F)cc3)CC2)cc1 (configuration not stated),.,/,/,/
C[C@]12CC[C@@H]3c4ccc(O)c(O)c4CC[C@H]3[C@@H]1CC[C@@H]2O,.,13µM,25.9µM,.
O=C(Oc1c(Cl)cc(Cl)c2ccccc12)N1CCCCC1,.,?,?,.
Cc1ccc(OCC(=O)N2CCN(CCc3ccncc3)CC2)cc1C,.,.,.,.
CCN(CC)c1ccc(CN(C)CCc2ccc(OC)c(OC)c2)cc1,.,?,23.1µM,.
CC[N+]12CCC(CC1)C(=C(c1ccccc1)c1ccccc1)C2,.,16µM,?,.
CC(C)Br,.,/,/,/
COC(=O)C1=C(c2ccc(Cl)c(C(F)(F)F)c2)C[C@@H]2CC[C@H]1N2C(=O)NCCO,.,.,.,.
C=CCn1c(O)c(C(CC)=Nc2ccc(C(=O)O)cc2)c(=O)[nH]c1=O,/,.,.,/
Cc1ccc(-c2cc(C(F)F)n3ncc(C(=O)N4CCc5ccccc5C4)c3n2)cc1,.,25.9µM,?,?
SMILES,TDP1 block,TDP1 cell noCPT,DT40 TDP1 CPT,ClpP mod
O=C1NC(=O)C(CCc2ccncc2)(Cc2cccc(Cl)c2Cl)C(=O)N1c1ccc(Br)cc1 (configuration not stated),.,5.8µM,4.6µM,.
CN1CC[C@@]2(C)c3cc(O)ccc3N(C)[C@@H]12,.,7.31µM,5.8µM,?
Cc1nnc2n1-c1sc(CCc3ccc(CC(C)C)cc3)cc1C(c1ccccc1Cl)=NC2C (configuration not stated),/,12µM,?,/
O=[N+]([O-])c1ccccc1CN1CC=C(c2ccc(F)cc2)CC1,/,?,23µM,.
CC1=CC2OC3CC4OC(=O)C=CC=CC(=O)OCCC(C)C(O)C(=O)OCC2(CC1)C4(C)C31CO1 (configuration not stated),/,0.164µM,0.0231µM,.
CCOC(=O)c1c(NS(=O)(=O)c2ccccc2)n(CCCOC)c2nc3ccccc3nc12,.,?,?,28.2µM
CC(=O)NC(Cc1ccc(N(CCCl)CCCl)cc1)C(=O)NC(C(=O)O)C(C)C (configuration not stated),.,.,.,/
CCCCC[C@@H](/C=C/C=C\CCCCCCCCCC(=O)O)OO,.,/,/,/
Cc1ccc(C(=O)Nc2ccc(S(=O)(=O)N3CCC(c4nc5ccccc5s4)CC3)cc2)cc1,.,?,?,.
CCC1=C(C)C(N2CCOCC2)=NP(N2CCOCC2)(N2CCOCC2)=N1,.,.,.,.
COc1ccc(-c2nc3ccccc3o2)cc1NC(=O)Cc1ccc(Cl)cc1,/,.,.,?
Cn1c(O)c(/C=N/Nc2ccccc2)c(=O)n(C)c1=O,.,.,.,/
CCC(C)(C)O,.,/,/,/
Cc1cccc(-c2nc3ccc(C(=O)N4CCC5(CC4)OCCO5)cc3nc2-c2cccc(C)c2)c1,.,?,?,.
C[C@]12CC[C@@H](O)CC1=CCC1C2CC[C@@]2(C)C1CC[C@@H]2N (some centres not stated),.,21µM,?,/
Cc1cccc(OP(=O)(NCc2ccccc2)Oc2cccc(C)c2)c1,.,25.9µM,?,.
COC(=O)C12CCc3c(ccc4cc(OC)ccc34)C1=CC(=O)C2 (configuration not stated),/,?,.,28.2µM
CCN1CCN(c2cc(N3CCCC3)c([N+](=O)[O-])cc2F)CC1,.,29µM,?,.
CCCCn1c(O)c(C(C)=Nc2ccc(OCC)cc2)c(=O)[nH]c1=O,.,23.1µM,18.4µM,.
CC(CC(C)(C)N1CC1)=NNC(=O)Nc1cccc2ccccc12,/,2.91µM,3.66µM,?
C=CCC1([C@H](C)CCC)C(=O)NC(=O)NC1=O,/,.,.,/
O=[N+]([O-])c1cc(F)c(N2CCCC2)cc1N1CCNCC1,.,/,/,/
COC(=O)C1=C(c2ccc(Cl)c(C(F)(F)F)c2)C[C@@H]2CC[C@H]1N2C(=O)NCCOc1ccccc1,.,16µM,?,.
